Measurements reported in the supplement of paper PMC3334620.
Over roughly 33,000 sequences, “E-score (-0.5 to 0.5)” has its median near -0.032; the highest 2% begin near 0.36. What follows is part of a selection rich in the highest values, with near analogues and random picks from the rest.

Target: T1, Sko1 (UniProt Q02100)
T1 sequence: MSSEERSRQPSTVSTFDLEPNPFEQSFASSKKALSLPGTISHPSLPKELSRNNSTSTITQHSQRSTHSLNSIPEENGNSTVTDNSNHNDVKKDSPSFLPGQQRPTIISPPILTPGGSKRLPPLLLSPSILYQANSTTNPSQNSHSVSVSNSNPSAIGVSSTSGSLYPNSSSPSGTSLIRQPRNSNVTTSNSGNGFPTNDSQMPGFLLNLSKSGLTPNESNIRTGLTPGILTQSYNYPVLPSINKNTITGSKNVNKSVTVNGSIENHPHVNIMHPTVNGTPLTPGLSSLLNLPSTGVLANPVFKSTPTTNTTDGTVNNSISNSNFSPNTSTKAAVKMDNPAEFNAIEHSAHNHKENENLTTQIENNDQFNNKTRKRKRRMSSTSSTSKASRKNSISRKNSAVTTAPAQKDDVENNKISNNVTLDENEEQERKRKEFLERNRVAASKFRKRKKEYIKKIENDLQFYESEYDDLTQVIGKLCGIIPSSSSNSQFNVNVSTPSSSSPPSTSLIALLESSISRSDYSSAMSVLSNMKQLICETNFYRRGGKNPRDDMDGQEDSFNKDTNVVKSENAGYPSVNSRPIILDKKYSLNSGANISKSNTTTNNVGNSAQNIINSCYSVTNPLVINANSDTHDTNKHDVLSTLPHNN
Assay: PBM E-score (8-mer binding enrichment) (E-score (-0.5 to 0.5)); higher = stronger / more preferred TF binding
Conditions: protein concentration: 200 nM; construct: GST-full length
Outline: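 Bound GST-tagged yeast transcription factors, applied at about 100-200 nM to double-stranded universal all-10-mer Agilent arrays, were detected with fluorescent anti-GST. Scans were normalised with masliner. A modified Wilcoxon-Mann-Whitney statistic, the E-score, was assigned to each ungapped eight-base word pooled with its reverse complement by the Universal PBM Analysis Suite.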

Sequence	PBM E-score
CACGTCAG	0.462
CAGACGTA	0.387
ACACGTAA	0.472
CATATCCA	-0.129
CGCCCGGA	-0.211
GGTAATTA	0.239
GCGTACCC	-0.00205
ACGTAGAT	0.452
ACCCGTCG	-0.238
ATAGGTCG	-0.195
CGTCGTTA	0.153
GCAATGAA	0.128
AAGCTCGG	-0.169
CGTACGCC	0.218
CTAATTAC	0.323
CCGCTGAG	-0.29
CCAACGTC	0.236
GCACCGCC	-0.218
ACTTAGCT	-0.211
GTCTGATA	-0.114
AAAACCAG	-0.0997
CATAAGCA	-0.085
ACACTCCT	-0.189
CCCATCGC	-0.232
TACGCACA	0.401
AACGTAAC	0.441

Sequence	PBM E-score
AGCACGTG	0.397
TAATATTA	0.362
CTTCGGTC	-0.0632
CAACGTAA	0.447
CCAACGCA	0.117
CTGACATC	0.21
CACTTACC	0.109
ACAAACCG	-0.0685
ACGTATAA	0.457
ACACGTAC	0.419
GAACGTCC	0.117
CCGTCAAG	-0.0482
CCTACGCG	0.117
AGAAGCAT	-0.0822
AACACGAA	0.187
ACACGCAT	0.219
CTTAAGCA	-0.0027
GGAGGCCC	-0.241
ATTACGAC	0.396
GCATCATA	0.366
TCGTATCA	0.241
GCAAACGA	0.136
GTAAAAAC	0.184
GCCTCAAC	-0.175
AGGTACCT	-0.19
CCAACGTA	0.387

Sequence	PBM E-score
AGTCGTCG	-0.148
ACGAGACG	0.126
CTACGCAA	0.414
GCGCGTCC	-0.15
GGTCACAC	-0.0911
GCTACGAA	0.239
CCGTAATC	0.111
CAGTAAGA	0.0474
ACGTAGTC	0.425
CGTCATAG	0.483
CGTACATC	0.244
CCGGCCGG	-0.373
CACTTTGG	-0.0531
AATACGCA	0.407
CTAGAATC	-0.0473
AGTAATGA	0.247
CGTGCGCA	0.205
CGTATGTC	0.321
CCTAAGAG	-0.0999
AGTCATAC	0.262
ACGACGAC	0.00819
TCATTTCA	0.181
CTACGCAC	0.315
TGTCATAA	0.325
AAGAAGTG	-0.0945
CGACGTAC	0.412

Sequence	PBM E-score
ACTCGCCT	-0.196
CCGGTCAA	-0.12
GATAGTCC	-0.141
CCTAGGCA	-0.257
TCCCGTCA	0.218
CGAGTGGA	-0.154
ACCGCCTC	-0.312
AATACGCG	0.287
AGCTTTGG	-0.172
ATGACGCC	0.449
AAGTACGA	0.201
ACAAGGGT	-0.0251
GACCGCTC	-0.21
ATGATGTA	0.459
TGCGCGAA	0.169
CATTGCAG	0.0387
ACGCACGC	0.316
GACGTCGA	0.364
AGATTACC	0.108
TGTATTAA	0.182
ATTTTGGC	0.11
TCTACGCA	0.32
CACACCCC	-0.208
CCGTAGAG	-0.258
CACACTAC	0.0507
GCGTATCA	0.131

Sequence	PBM E-score
AGGACGCA	-0.117
AAACAAGG	-0.131
AAACGTTG	0.112
CCCGACGC	-0.148
TATTACGA	0.414
AAAGTATT	0.0493
CGTAATAA	0.434
TGACATAA	0.424
TCGTCACA	0.379
AGATGTAA	0.256
GCCGTCGC	-0.133
GGTATTAC	0.204
ATACGTAT	0.487
CGCTTGCA	-0.102
CCGGCTCA	-0.162
ACGACGCA	0.334
ACGTGGTA	0.391
AGTTGTGA	0.0903
CTTAGTTC	0.0167
ACGCAACG	0.377
ACGTGACG	0.462
AGGTCAAG	-0.193
CATACGGC	-0.0208
ATAATTAC	0.376
GTGACGGA	0.174
GGACCGCC	-0.415

Sequence	PBM E-score
TACGAATA	0.383
AATAACGT	0.426
ACAGCTGT	-0.245
GCGTAGAA	0.178
GAAACGAA	0.115
CCATGGAG	-0.266
CCTGGCGC	-0.133
ACGTTCTG	0.256
AGATGACA	0.256
ACTACGGC	-0.0407
ACACTACA	0.167
ACGCACGA	0.295
ATCTGAGA	-0.0991
AATGGCGG	-0.3
AACGTGAT	0.333
AAGTAACG	0.0665
GAAACGCC	0.145
GTACGTGA	0.416
GCTACGTA	0.456
CTCACTAA	0.118
TCTCGCAA	-0.114
GCGGTTAA	-0.186
CGCGTGTA	0.227
AAGGTTGT	0.00278
ACGTGTAT	0.414
ACTCTCAA	-0.00162

Sequence	PBM E-score
CTCATAGA	0.00332
CGTTGAGA	0.0138
ATTGCGTA	0.472
CGGCTACG	0.243
CGGACGCA	-0.121
CGTACGTC	0.45
ACTACGAA	0.289
AGTCAACG	0.0691
AACTCCAG	-0.205
GCGTAAGC	0.294
GTGTCGTA	0.312
CATGACGA	0.463
AGCTAACA	-0.0839
AAGTCACT	0.144
CATTACGA	0.398
GGGACGCA	0.0981
AGATTTGA	0.144
ACGTCAAT	0.46
AAACACGT	0.413
AGAGGGTA	-0.035
TGACAGAA	0.141
